Measured values published in PubChem BioAssay AID1159580 (chemical genetic matrix, 2015).
Values joined by “and” are separate entries in the source; they are usually repeats but may differ in a detail not shown here. Equal values may be shown once. The whole screen tested about 5,500 compounds, of which about 2,000 (36%) were called active. Roughly 18% stayed inconclusive and do not appear here. Some of the results follow. Values without a mark were called inactive. Cut-off read from the data, not from the text of the source: active = normalized growth mostly below about 0.91 (no sharp cut-off); inconclusive = no clear call, values can overlap the other calls; inactive = mostly above about 0.92.

Assay: chemical genetic growth profiling, strain panel (AID 1159580);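 note: tested at 20 µM; growth read once vehicle control cultures reached saturation at 30 °C; 1 = growth at the plate median or of vehicle wells; lower values mean less growth of the strain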
Conditions: S. cerevisiae deletion strains, growth OD

COc1ccc2c(c1)OCC(Cc1ccc(OC)c(O)c1)C2=O (configuration not stated)
normalized growth (locus YAL013W, strain DEP1, active compounds read low): 0.955 | normalized growth (locus YAL021C, strain ccr4, active compounds read low): 0.993 | normalized growth (locus YAL026C, strain drs2, active compounds read low): 0.965 | normalized growth (locus YAL030W, strain snc1, active compounds read low): 0.953 | normalized growth (locus YBL061C, strain skt5, active compounds read low): 0.961 | normalized growth (locus YBR009C, strain hhf1, active compounds read low): 0.903 (active) | normalized growth (locus YBR021W, strain FUR4, active compounds read low): 0.873 | normalized growth (locus YBR023C, strain chs3, active compounds read low): 0.929 | normalized growth (locus YBR171W, strain sec66, active compounds read low): 0.937 | normalized growth (locus YBR229C, strain ROT2, active compounds read low): 0.98 | normalized growth (locus YBR231C, strain swc5, active compounds read low): 0.968 | normalized growth (locus YBR279W, strain paf1, active compounds read low): 0.979 | normalized growth (locus YCL011C, strain gbp2, active compounds read low): 0.922 | normalized growth (locus YCL016C, strain dcc1, active compounds read low): 0.939 | normalized growth (locus YCL029C, strain bik1, active compounds read low): 0.952 | normalized growth (locus YCL061C, strain MRC1, active compounds read low): 0.933 | normalized growth (locus YCL069W, strain vba3, active compounds read low): 0.956 | normalized growth (locus YCR088W, strain abp1, active compounds read low): 0.963 | normalized growth (locus YDL005C, strain med2, active compounds read low): 0.959 | normalized growth (locus YDL035C, strain GPR1, active compounds read low): 0.972 | normalized growth (locus YDL040C, strain nat1, active compounds read low): 0.967 | normalized growth (locus YDL074C, strain BRE1, active compounds read low): 0.937 | normalized growth (locus YDL101C, strain DUN1, active compounds read low): 0.942 | normalized growth (locus YDL185W, strain tfp1, active compounds read low): 0.961 | normalized growth (locus YDL192W, strain arf1, active compounds read low): 0.958 | normalized growth (locus YDR001C, strain nth1, active compounds read low): 0.959 | normalized growth (locus YDR069C, strain doa4, active compounds read low): 1.01 | normalized growth (locus YDR101C, strain arx1, active compounds read low): 0.972 | normalized growth (locus YDR137W, strain rgp1, active compounds read low): 0.974 | normalized growth (locus YDR159W, strain sac3, active compounds read low): 0.867 | normalized growth (locus YDR162C, strain NBP2, active compounds read low): 0.982 | normalized growth (locus YDR195W, strain ref2): 1.23 [resistant] (active) | normalized growth (locus YDR297W, strain sur2, active compounds read low): 0.963 | normalized growth (locus YDR318W, strain mcm21, active compounds read low): 0.93 | normalized growth (locus YDR334W, strain swr1, active compounds read low): 0.977 | normalized growth (locus YDR335W, strain msn5, active compounds read low): 0.973 | normalized growth (locus YDR388W, active compounds read low): 0.967 | normalized growth (locus YDR392W, strain spt3, active compounds read low): 0.449 (active) | normalized growth (locus YDR502C, strain sam2, active compounds read low): 0.909 (active) | normalized growth (locus YEL003W, strain gim4, active compounds read low): 0.933 | normalized growth (locus YEL037C, strain rad23, active compounds read low): 0.964 | normalized growth (locus YEL061C, strain CIN8 (second series), active compounds read low): 0.968 | normalized growth (locus YEL061C, strain CIN8, active compounds read low): 0.978 | normalized growth (locus YER015W, strain faa2, active compounds read low): 0.961 | normalized growth (locus YER016W, strain bim1, active compounds read low): 0.965 | normalized growth (locus YER110C, active compounds read low): 0.931 | normalized growth (locus YER111C, strain swi4, active compounds read low): 0.962 | normalized growth (locus YER155C, strain BEM2 (second series), active compounds read low): 0.757 (active) | normalized growth (locus YER155C, strain BEM2, active compounds read low): 0.963 | normalized growth (locus YER167W, strain BCK2, active compounds read low): 0.981 | normalized growth (locus YFR010W, strain ubp6, active compounds read low): 0.989 | normalized growth (locus YGL078C, strain dbp3, active compounds read low): 0.92 (active) | normalized growth (locus YGL086W, strain mad1, active compounds read low): 0.934 | normalized growth (locus YGL167C, strain pmr1, active compounds read low): 0.939 | normalized growth (locus YGL173C, strain kem1, active compounds read low): 0.924 | normalized growth (locus YGL227W, strain vid30, active compounds read low): 0.964 | normalized growth (locus YGL240W, strain doc1, active compounds read low): 0.821 (active) | normalized growth (locus YGL248W, strain PDE1, active compounds read low): 0.9 | normalized growth (locus YGL253W, strain hxk2, active compounds read low): 0.91 (active) | normalized growth (locus YGR078C, strain PAC10, active compounds read low): 0.914 | normalized growth (locus YGR135W, strain pre9, active compounds read low): 0.868 (active) | normalized growth (locus YGR252W, strain gcn5, active compounds read low): 0.78 | normalized growth (locus YHR013C, strain ard1, active compounds read low): 0.956 | normalized growth (locus YHR027C, strain rpn1, active compounds read low): 0.944 | normalized growth (locus YHR030C, strain SLT2, active compounds read low): 0.978 | normalized growth (locus YHR079C, strain IRE1 (second series), active compounds read low): 0.964 | normalized growth (locus YHR079C, strain IRE1, active compounds read low): 0.983 | normalized growth (locus YHR094C, strain hxt1, active compounds read low): 0.969 | normalized growth (locus YHR129C, strain ARP1, active compounds read low): 0.966 | normalized growth (locus YHR142W, strain chs7, active compounds read low): 0.872 (active) | normalized growth (locus YHR200W, strain rpn10, active compounds read low): 0.975 | normalized growth (locus YIL066C, strain RNR3, active compounds read low): 0.975 | normalized growth (locus YIL073C, strain SPO22, active compounds read low): 0.881 | normalized growth (locus YIL125W, strain kgd1, active compounds read low): 0.969 | normalized growth (locus YIR030C, strain dcg1, active compounds read low): 0.942 | normalized growth (locus YJL092W, strain hpr5, active compounds read low): 0.968 | normalized growth (locus YJL095W, strain BCK1 (second series), active compounds read low): 0.94 | normalized growth (locus YJL095W, strain BCK1, active compounds read low): 0.903 and 1 | normalized growth (locus YJL115W, strain asf1, active compounds read low): 0.969 | normalized growth (locus YJL129C, strain trk1, active compounds read low): 0.886 | normalized growth (locus YJL134W, strain LCB3, active compounds read low): 0.981 | normalized growth (locus YJL154C, strain vps35, active compounds read low): 0.964 | normalized growth (locus YJL164C, strain tpk1, active compounds read low): 0.933 | normalized growth (locus YJL166W, strain qcr8, active compounds read low): 0.844 (active) | normalized growth (locus YJL168C, strain set2, active compounds read low): 0.958 | normalized growth (locus YJL187C, strain SWE1 (second series), active compounds read low): 0.926 | normalized growth (locus YJL187C, strain SWE1, active compounds read low): 0.983
